SMILES strings stand for the structures. This is part of a sample that, as a whole, favours compounds with a hit. Of some 83,000 tested, about 20% had one in any assay.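 Plates (96-well) were seeded with cells, treated with compound at one concentration, and incubated for 48 hours before percent growth was determined.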 A number with no mark means an inactive call. The source made the active and inactive calls. Rule for the calls: active = growth percent below 10; inactive = the rest.

Some test systems named below: SR leukemia; RPMI-8226 leukemia; OVCAR-8 ovarian; OVCAR-5 ovarian; OVCAR-4 ovarian; SK-OV-3 ovarian; IGROV1 ovarian; OVCAR-3 ovarian; HS 578T breast; NCI/ADR-RES ovarian.
What all share (assay): NCI-60 one-dose screen, 48 h (100 = growth as untreated, 0 = no growth, -100 = all killed)
Details in all cases: 10 µM unless noted

Consider `COC12C=C/C(=C(/C(=O)OCc3csc(SC)n3)C(=O)CCCCCCCCC3(OC)C=C/C(=C(/C(=O)OCc4cnc(SC)s4)C(=O)CCCCCCCC1)O3)O2` (stereo not given), for which the growth in the assay on SR leukemia is 1.64% (active); in the assay on RPMI-8226 leukemia, 1.53% (active); in the assay with OVCAR-8 ovarian, 27%; with OVCAR-5 ovarian, 60%; in the assay with OVCAR-4 ovarian, 38.8%; in the assay with SK-OV-3 ovarian, 87.8%. Besides, the growth was 21% with IGROV1 ovarian, 21.5% with OVCAR-3 ovarian, 57.2% in the assay on HS 578T breast and 81.3% with NCI/ADR-RES ovarian.

In the case of `Cc1ccc(-c2nc(SCC(=O)N3CCN(c4cc5c(cc4F)c(=O)c(C(=O)O)cn5C4CC4)CC3)nc(Cl)c2C#N)cc1`, the growth was 103% in the assay on SR leukemia; 104% in the assay with RPMI-8226 leukemia; 106% in the assay with OVCAR-8 ovarian; 96.4% with OVCAR-5 ovarian; 108% in the assay on OVCAR-4 ovarian; 89.2% in the assay with SK-OV-3 ovarian. In addition, the growth with IGROV1 ovarian is 97.4%; in the assay on OVCAR-3 ovarian, 109%; with HS 578T breast it was 104%; in the assay on NCI/ADR-RES ovarian, 102%.

Turning to `CCOC(=O)/C(=C(/C)NCC(C)C)c1cc(O)c(O)c2c(C)cc(=O)[nH]c12`, the growth in the assay on SR leukemia is 18.4%; in the assay with RPMI-8226 leukemia it was 19.2%; in the assay on OVCAR-8 ovarian it was 23.8%; with OVCAR-5 ovarian, 86.6%; with OVCAR-4 ovarian, 25.8%; in the assay on SK-OV-3 ovarian, 84.4%. Moreover, the growth in the assay with IGROV1 ovarian is 61%; in the assay with OVCAR-3 ovarian, 6.74% (active); with HS 578T breast, 79.5%; in the assay on NCI/ADR-RES ovarian, 17.2%.

`CCOC(=O)CC1CSC(N/N=C/c2ccc(F)c(Br)c2)=N1` (stereo not given): the growth was 87.7% in the assay with SR leukemia; 104% in the assay with RPMI-8226 leukemia; 114% with OVCAR-8 ovarian; 95.1% in the assay with OVCAR-5 ovarian; 89.1% with OVCAR-4 ovarian; 95.3% with SK-OV-3 ovarian. The growth was 117% with IGROV1 ovarian, 99.3% with OVCAR-3 ovarian, 112% with HS 578T breast and 103% in the assay on NCI/ADR-RES ovarian.

In the case of `CC(O)Cc1c[nH]c(=O)[nH]c1=O` (stereo not given), the growth with SR leukemia is 93.8%; in the assay with RPMI-8226 leukemia, 117%; with OVCAR-8 ovarian it was 92%; with OVCAR-5 ovarian, 109%; in the assay on OVCAR-4 ovarian it was 115%; with SK-OV-3 ovarian, 29.3%. The growth in the assay with IGROV1 ovarian is 116%; in the assay on OVCAR-3 ovarian, 99%; in the assay with HS 578T breast it was 103%; in the assay on NCI/ADR-RES ovarian it was 104%.

As to `Cc1[nH]n(-c2cccc(Cl)c2)c(=O)c1/C=C1\C=c2ccccc2=CC1=O`, the growth is 29.7% in the assay on SR leukemia; 96.4% with RPMI-8226 leukemia; 22.3% in the assay with OVCAR-8 ovarian; 16.9% with OVCAR-5 ovarian; -62.5% (active) in the assay on OVCAR-4 ovarian; 15.3% with SK-OV-3 ovarian. Besides, the growth is 33.9% in the assay with IGROV1 ovarian, 63.2% with OVCAR-3 ovarian, 82.2% with HS 578T breast and 75.3% with NCI/ADR-RES ovarian.

For `CC(C)(C)CC(C)(C)Nc1c(-c2c(O)c3ccccc3oc2=O)nc2sc3ccccc3n12`, the growth in the assay with SR leukemia was 30.3%; in the assay with RPMI-8226 leukemia, 8.98% (active); in the assay with OVCAR-8 ovarian it was 22.2%; with OVCAR-5 ovarian, 66.9%; with OVCAR-4 ovarian, 41.9%; in the assay with SK-OV-3 ovarian, 30.4%. Also, the growth in the assay with IGROV1 ovarian is 29.5%; with OVCAR-3 ovarian it was 55.2%; in the assay on HS 578T breast, 30.1%; with NCI/ADR-RES ovarian, 40.1%.

For `COc1ccc(C2CC(n3ccnc3)c3cc(OC)c(OC)c(OC)c32)cc1O` (stereo not given), the growth with SR leukemia was 35.4%; in the assay on RPMI-8226 leukemia, 94.6%; in the assay on OVCAR-8 ovarian, 89.2%; in the assay on OVCAR-5 ovarian, 107%; in the assay with OVCAR-4 ovarian, 100%; in the assay with SK-OV-3 ovarian, 86.3%. Moreover, the growth in the assay on IGROV1 ovarian is 82.4%; in the assay with OVCAR-3 ovarian, 57.1%; in the assay on HS 578T breast it was 85.4%; in the assay on NCI/ADR-RES ovarian, 93.9%.

With `N#Cc1nn(-c2cc(=O)[nH]c3ccc(Br)cc23)c(N)c1C#N`, the growth was -14.2% (active) in the assay on SR leukemia; -29.7% (active) with RPMI-8226 leukemia; 96% in the assay with OVCAR-8 ovarian; 103% in the assay with OVCAR-5 ovarian; 81.6% with OVCAR-4 ovarian; 69.1% with SK-OV-3 ovarian. For the same compound, the growth was 90.5% in the assay with IGROV1 ovarian, 103% in the assay on OVCAR-3 ovarian, 88.6% in the assay with HS 578T breast and 102% in the assay with NCI/ADR-RES ovarian.

As to `O=C1/C(=C/c2ccccn2)SC(=S)N1N1CCOCC1`, the growth was 108% with SR leukemia; 105% in the assay with RPMI-8226 leukemia; 98.9% in the assay with OVCAR-8 ovarian; 97.9% in the assay with OVCAR-5 ovarian; 107% with OVCAR-4 ovarian; 101% in the assay with SK-OV-3 ovarian. For the same compound, the growth was 94.1% with IGROV1 ovarian, 99.5% in the assay with OVCAR-3 ovarian, 96.7% with HS 578T breast and 104% with NCI/ADR-RES ovarian.

With `Clc1ccc(Nc2ncc(Cc3cccc(Cl)c3Cl)s2)cc1`, the growth with SR leukemia was 102%; in the assay with RPMI-8226 leukemia, 89.4%; with OVCAR-8 ovarian, 98%; in the assay with OVCAR-5 ovarian, 85.8%; with OVCAR-4 ovarian it was 94.8%; in the assay with SK-OV-3 ovarian it was 102%. For the same compound, the growth in the assay on IGROV1 ovarian is 93.3%; with OVCAR-3 ovarian, 100%; in the assay with HS 578T breast it was 102%; with NCI/ADR-RES ovarian it was 93.3%.

Regarding `COC1C(O)CC(OC2CC(OC3CC(O[C@@H]4C(=O)c5c(cc6cc(OC7CC(OC8CC(O)C(O)C(C)O8)C(O)C(C)O7)c(C)c(O)c6c5O)CC4[C@H](OC)C(=O)O)OC(C)C3O)OC(C)C2O)OC1C` (stereo not given in full), the growth in the assay with SR leukemia is 18%; with RPMI-8226 leukemia, 19%; with OVCAR-8 ovarian it was 15.6%; in the assay with OVCAR-5 ovarian it was 29.3%; in the assay on OVCAR-4 ovarian, 44.8%; with SK-OV-3 ovarian, 35.1%. The growth with IGROV1 ovarian was 23.7%; in the assay with OVCAR-3 ovarian it was 18%; with HS 578T breast, 23.5%; with NCI/ADR-RES ovarian it was 63%.

In the case of `Nc1nc(N(Cc2ccccc2)c2ccccc2)c2cn[nH]c2n1`, the growth in the assay with SR leukemia is 4.11% (active); in the assay with RPMI-8226 leukemia, 58.5%; in the assay with OVCAR-8 ovarian, 80.3%; in the assay on OVCAR-5 ovarian it was 100%; in the assay on OVCAR-4 ovarian it was 78.6%; in the assay with SK-OV-3 ovarian, 95.6%. Also, the growth in the assay with IGROV1 ovarian is 80.7%; in the assay on OVCAR-3 ovarian, 76.7%; in the assay on HS 578T breast, 58.2%; in the assay with NCI/ADR-RES ovarian it was 59.9%.
